Assay results published in PubChem BioAssay AID2314 (National Center for Advancing Translational Sciences (NCATS), 2010).
About 37,000 (12%) of roughly 300,000 compounds were called active. The sample holds actives, similar compounds and a random draw of the others, so the mix is not that of the screen. A number with no mark means an inactive call. Cut-off read from the data, not from the text of the source: active = max response mostly above about 13% (no sharp cut-off); inactive = mostly below about 14%.

experiment: Cycloheximide Counterscreen for Small Molecule Inhibitors of Shiga Toxin; conditions: cell reporter, cycloheximide protein synthesis inhibition counterscreen; stronger effect = higher value; note: read at 38.3 µM for the half of the compounds with a filed dose; 0% is about no effect

| Structure (SMILES) | max response |
| --- | --- |
| Cc1ccc(SCCC(=O)Nc2cc(C)on2)cc1 | 5.3% |
| Cc1ccc(C(=O)OCc2nc(N)nc(Nc3ccccc3C)n2)cc1 | -0.878% |
| CCOC(=O)c1cnc2ccc(F)cc2c1Nc1ccc2c(c1)OCCO2 | 32.3% (active) |
| COc1ccc2cc(-c3[nH]ncc3CNCCn3nc(C)cc3C)ccc2c1 | 38.8% (active) |
| Cc1onc(C(=O)Nc2ccc3c(c2)OCO3)c1[N+](=O)[O-] | 30.6% (active) |
| CC(C)c1ccc(C(=O)OC2CCOC2=O)cc1 (centres undefined) | 6.8% |
| Cc1nn(C)c(Oc2ccccc2)c1CCNS(=O)(=O)c1ccc(F)cc1 | -1.22% |
| COc1ccccc1N=C(C)C1=C(O)COC1=O | -3.1% |
| O=C(CCN1C(=O)c2ccncc2C1=O)Nc1ccc2c(c1)OCCO2 | 1.67% |
| Cc1cccc(OCC(=O)NCC(=O)N/N=C/c2ccc(N(C)C)cc2)c1 | 1.69% |
| CSCCC(NS(=O)(=O)c1ccc2c(c1)oc(=O)n2C)C(=O)NC1CCCc2ccccc21 (centres undefined) | 7.75% |
| O=C(NC1CC1)c1cccc(Br)c1 | -2.43% |
| Cc1cn(C2C=CC(CO)O2)c(=O)[nH]c1=O (centres undefined) | -1.84% |
| COC(=O)CCc1ccccc1S(=O)(=O)N(CCC(=O)OC)Cc1ccccc1 | -11% |
| COc1ccccc1N(C)C(=O)c1cc(S(=O)(=O)N2CCc3ccccc32)cn1C | 0.704% |
| CSCCC(=O)N1CCCC(CNC(=O)c2ccccc2Cl)C1 (centres undefined) | -3.24% |
| COc1ccc(N(CC(=O)Nc2ccc(F)c(F)c2)S(=O)(=O)c2c(C)[nH]c(=O)[nH]c2=O)cc1 | -1.45% |
| O=C(NNC(=O)c1ccco1)Nc1ccccc1 | 12.6% |
| CC(NC(=O)Nc1ccccc1)c1ccccc1 (centres undefined) | 14.1% |
| O=C(COc1cccc2ccccc12)Nc1cc(S(=O)(=O)N2CCOCC2)ccc1N1CCOCC1 | 7.56% |

| Structure (SMILES) | max response |
| --- | --- |
| COc1ccc(S(=O)(=O)N2CCN(C(=O)N(C)C)C2C)cc1 (centres undefined) | -6.24% |
| COc1ccc(/C=C(/NC(=O)c2ccccc2)C(=O)Nc2cccc(C(=O)O)c2)cc1 | -3.46% |
| O=C(CCN1CCCO1)N1CCCC(N2CCN(c3cccc(C(F)(F)F)c3)CC2)C1 (centres undefined) | 7.08% |
| Cc1cc(C)c(C2C3=C(Nc4c2c(C)nn4-c2ccccn2)c2ccccc2C3=O)c(C)c1 (centres undefined) | -1.26% |
| OC(COc1ccc2ccccc2c1)CN1CCOCC1 (centres undefined) | 24% (active) |
| N/C(=N\OC(=O)Nc1ccc(Cl)c(Cl)c1)c1ncc(C(F)(F)F)cc1Cl | -4.62% |
| O=C1N(Cc2ccc3c(c2)OCO3)c2ccccc2C1(O)c1c[nH]c2ccccc12 (centres undefined) | -2.27% |
| COc1ccc(-c2ccc(CCC(=O)O)n2NC(=O)c2ccc(C(C)(C)C)cc2)cc1 | 15.2% |
| CCN(CC)S(=O)(=O)c1cc(C(=O)Nc2ccccn2)ccc1C | 45.1% (active) |
| CCCN1C2=C(C(=O)CCC2)C(c2ccc(O)c(Br)c2)C2=C1CCCC2=O | -1.08% |
| CCCCCCN=C(CC)c1c(O)n(CCCC)c(=O)[nH]c1=O | -2.56% |
| Cc1ccc(C(=O)NCCNC(=O)c2cnccn2)cc1 | -0.952% |
| COc1ccc(CCNC(=O)CCNS(=O)(=O)c2cc(Br)cnc2N)cc1OC | 13.2% |
| COc1ccc(-n2ncc3c(N4CCc5ccccc54)ncnc32)cc1 | 49.8% (active) |
| CC(=O)Nc1ccc(NC(=O)COc2ccc(-c3ccccc3)cc2)cc1 | 1.23% |
| CCOC(=O)c1ccc(NC(=O)CCn2c(=O)oc3ccccc32)cc1 | 9.25% |
| CC(C)CC(CC(C)C)=NNC(=O)c1ccc(CSc2nncn2C)cc1 | -1.48% |
| O=S(=O)(Nc1ccc2nc(-c3ccco3)[nH]c2c1)c1ccccc1 | 33.7% (active) |
| O=C(Nc1cccc([N+](=O)[O-])c1)Nn1cnnc1 | 3.77% |
| Cc1csc2ncc(C(=O)N(Cc3ccccc3)c3ccccn3)c(=O)n12 | -6.72% |

| Structure (SMILES) | max response |
| --- | --- |
| Cc1ccc(N2CC(C(=O)NCCS(=O)(=O)N3CCN(c4ccccc4)CC3)CC2=O)cc1 (centres undefined) | 1.37% |
| CCOc1ccc(N(C)S(=O)(=O)c2cnc[nH]2)cc1 | -3.61% |
| Cc1cccc(C)c1NC(=O)CNC(=O)Cc1ccc(Br)cc1 | -2.02% |
| CC1=C(/C=C/C(C)=C/C=C/C(C)=C/C=C/C=C(C)/C=C/C=C(C)/C=C/C(=O)[C@]2(C)C[C@@H](O)CC2(C)C)C(C)(C)C[C@H](O)C1 | 9.8% |
| N#Cc1ccc(N2Cc3ccccc3/C2=N/C(=O)Nc2ccc(Cl)cc2)cc1 | 15% |
| CC(C)(C)C1CCc2c(sc3nc(SCC(N)=O)nc(N)c23)C1 (centres undefined) | 28.1% (active) |
| O=S(=O)(Nc1ccccc1Cl)c1cccc2nsnc12 | 1.19% |
| Cn1c2ccc(F)cc2c2nnc(NN)nc21 | 0.49% |
| CS(=O)(=O)c1ccc2nnn(OCC(=O)Nc3cccc(C#N)c3)c2c1 | -3.01% |
| CCN(CC(=O)NCc1ccco1)S(=O)(=O)c1ccc(F)cc1 | -3.33% |
| O=C(CSc1nnc2ccccn12)c1ccccc1 | 49.5% (active) |
| O=c1c2ccccc2nc2n1C(CSCc1ccccc1)CS2 (centres undefined) | -1.46% |
| O=C(NCCOc1ccccc1Cl)C(=O)Nc1ccccc1 | -6.33% |
| NS(=O)(=O)c1ccc(NC(=O)COC(=O)c2ccco2)cc1 | -1.96% |
| Cc1ccc(S(=O)(=O)N(C)C)cc1NC(=O)c1n[nH]c(=O)c2ccccc12 | -4.46% |
| Cc1[nH]n(-c2ccc(Cl)cc2)c(=O)c1/C=N/n1c(C)nc2ccccc2c1=O | -2.58% |
| COC(=O)c1ccc(NC(=O)CSc2nnc(-c3ccncc3)n2C)cc1 | 0.526% |
| CCN1CCN(C(=O)c2cc3cc4ccc(OC)cc4nc3s2)CC1 | 15.1% (active) |
| COc1ccc(-c2noc(-c3ccc(C)cc3)n2)cc1 | 39.5% (active) |
